The text below walks through data of PubChem BioAssay AID1878 (Sanford-Burnham Center for Chemical Genomics, 2009).

Molecules are shown by their SMILES. In all, about 1,000 compounds went through this assay and about 200 (20%) were called active. Rule as the data show it: active = inhibition above about 55%; inactive = the rest. A selection follows. Entries with a potency or affinity are not part of this list.

For the test, the target named is Dual specificity protein phosphatase 3 (Homo sapiens) (UniProt P51452). The test is described as follows: VHR1 phosphatase inhibitors, biochemical (AID 1878). As to conditions: recombinant VHR phosphatase, fluorogenic substrate; at 13.3 µM; stronger effect = higher value.
Dual specificity protein phosphatase 3 (Homo sapiens), sequence (P51452 whole entry, looked up): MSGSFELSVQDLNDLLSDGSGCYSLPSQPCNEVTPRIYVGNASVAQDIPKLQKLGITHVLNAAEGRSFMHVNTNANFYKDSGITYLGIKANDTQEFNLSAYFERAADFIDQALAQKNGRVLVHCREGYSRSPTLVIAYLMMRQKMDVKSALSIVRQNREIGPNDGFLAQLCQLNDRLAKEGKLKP
With `COc1ccc(NC(=O)Cc2nnc(SCC(=O)NC3CCCC3)n2C)cc1`, the inhibition was -4.1% (inactive).

In the case of `Oc1ccc(-c2nc3ccccc3nc2-c2ccccc2)cc1`, the inhibition is -3.2% (inactive).

`Cc1nc2sccn2c(=O)c1S(=O)(=O)Nc1ccc(N2CCN(S(C)(=O)=O)CC2)cc1`: the inhibition was -12.5% (inactive).

As to `CC(C)(C)CN1CCC(Oc2cccc(C(=O)N3CCNC(=O)C3(C)C)c2)CC1`, the inhibition was 6.9% (inactive).

For `CC(NC(=O)COc1ccc(/C=N/NC(=O)CO)cc1)c1ccccc1` (centres undefined), the inhibition is 1.2% (inactive).

In the case of `CCOC(=O)c1sc2nc(C)nc(NCc3ccc(Cl)cc3)c2c1C`, the inhibition is 0.5% (inactive).

As for `CC1CCN(CCCNC(=O)C2CCN(S(=O)(=O)N3CCC4(CC3)OCCO4)CC2)CC1`, the inhibition was 1.6% (inactive).

As for `OCCC1CN(Cc2ccc(F)cc2)CCN1CCc1ccccc1` (centres undefined), the inhibition is -5.4% (inactive).

For the compound `COc1ccccc1N1CCN(C2CCCN(C(=O)CCC(=O)N(C)C)C2)CC1` (centres undefined), the inhibition was -13.2% (inactive).

For `O=S1(=O)N(Cc2ccccc2F)CCCN1Cc1c(F)cccc1Cl`, the inhibition was 44.5% (inactive).

In the case of `CCc1ccc2nc(NC(=O)c3ccc4c(=O)[nH]c(CN5CCOCC5)nc4c3)sc2c1`, the inhibition was 66.5% (active).

`COc1ccccc1-c1csc(-n2ncc(C#N)c2N)n1`: the inhibition was 73.9% (active).

As for `COc1ccc(OC)c(N/C(N)=N/c2nc(C)cc(C)n2)c1`, the inhibition is -19.2% (inactive).

As for `c1ccc(-c2cc(-c3ccccc3)[n+](-c3ccccc3)c(-c3ccccc3)c2)cc1`, the inhibition is -14.8% (inactive).

`O=C(NC(=S)Nc1ccccc1N1CCCC1)c1ccccc1Br`: the inhibition is -1.6% (inactive).

Take `CN(C)C1(CNCC(O)c2ccccc2)CCCCC1` (centres undefined): the inhibition was 6.5% (inactive).

Regarding `COc1cccc(COC(=O)C2CCN(C(=O)c3ccccc3C)CC2)c1OC`, the inhibition was -4.4% (inactive).

`Cc1cc(C)c(S(=O)(=O)Nc2ccc(N(C)C)cc2)c(C)c1-n1cnnn1`: the inhibition is -1.2% (inactive).

Regarding `CCOc1cc(/C=C(\C#N)C(=O)Nc2cccc(C(=O)O)c2)ccc1OCc1ccccc1Cl`, the inhibition is 94.8% (active).

As for `Cc1nn(CC(=O)NCCCN2CC(C)CC(C)C2)c(=O)c2cccn12` (centres undefined), the inhibition is -10.3% (inactive).

For `Cc1ccc(NC(=O)CCS(=O)(=O)c2ccc3c(c2)NC(=O)C(C)S3)nc1` (centres undefined), the inhibition was -1.8% (inactive).

`CC1(C(=O)O)CCC(C(=O)NC2CCCCCC2)C1(C)C` (centres undefined): the inhibition was -1.3% (inactive).

Take `Cc1ccc(NC(=O)CCC(=O)c2ccc(Br)cc2)cc1`: the inhibition is 8.7% (inactive).

With `CCCCCCC(=O)Nc1nc(C)c(-c2csc(Nc3cc(OC)ccc3OC)n2)s1`, the inhibition is 11.7% (inactive).

Regarding `O=C(Cc1ccccc1)Nc1ccc(C(=O)Nc2ccc(O)cc2)cc1`, the inhibition was 1.2% (inactive).

Turning to `CCOc1ccc(C(=O)N2CCC3(CC2)NCCc2[nH]cnc23)cc1OCC`, the inhibition was -1.8% (inactive).

On to `Cc1c(C)n(C)c2ccc(C(=O)NCCCN3CCCCC3C)cc12` (centres undefined), for which the inhibition was -11% (inactive).

For `CCCCNC(=O)NNC(=O)C1CC1(c1ccccc1)c1ccccc1` (centres undefined), the inhibition was 9.1% (inactive).

With `CCOc1ccccc1NC(=O)C1CCN(C(=O)c2cccs2)CC1`, the inhibition was -20.3% (inactive).

Take `CCC1CCCCN1CCCNC(=O)C1CC(=O)N(CCc2ccccc2)C1` (centres undefined): the inhibition is 20.9% (inactive).

In the case of `COc1ccccc1-c1cc(C(=O)Nc2cccnc2Cl)no1`, the inhibition is 12.2% (inactive).

`COc1ccc(OC)c(-c2csc(NC(=O)Cc3ccc(F)cc3)n2)c1`: the inhibition is 0.5% (inactive).

For `COc1cc(/C=C2\SC(=O)N(Cc3ccc(F)cc3)C2=O)cc([N+](=O)[O-])c1O`, the inhibition is 53% (active).

In the case of `O=C(CCCN1C(=O)C(c2ccccc2)Oc2cccnc21)Nc1ccccc1Cl` (centres undefined), the inhibition was 4.6% (inactive).

`Cc1ccccc1-c1nc(CS(=O)(=O)CC(=O)NC2CCCC2)c(C)o1`: the inhibition is 7.2% (inactive).

In the case of `N#Cc1nc(-c2ccc(OCc3ccc(Cl)cc3)cc2)oc1N1CCC(C(N)=O)CC1`, the inhibition was 93.5% (active).

Turning to `COc1cc(CN2CCN(CC3CC3)CC2CCO)cc(OC)c1` (centres undefined), the inhibition is -3.6% (inactive).

With `COc1ccc(OC)c2c(C)cc(C)nc12`, the inhibition was -3.6% (inactive).

As for `Cc1ccccc1C1NC(=O)c2ccccc2O1` (centres undefined), the inhibition is -14% (inactive).

Regarding `Cc1nn(C)c(C)c1CCC(=O)N1CCCC(N2CCN(c3ccc(F)cc3)CC2)C1` (centres undefined), the inhibition is -3.3% (inactive).

Turning to `O=C(Cn1ccnc1)c1ccc(Cl)cc1`, the inhibition was 14.8% (inactive).

With `CN(C)c1ccc(NC(=O)CN2C3CCCC2CC(NC(=O)c2ccccc2)C3)cc1` (centres undefined), the inhibition is -12.8% (inactive).

With `O=C(CN1CCCCC1)N/N=C/c1cccc(Cl)c1`, the inhibition was -9.7% (inactive).

On to `O=C(O)c1ccc(/C=N/NC(=O)c2cc3c(ccc4ccccc43)o2)cc1`, for which the inhibition was 98.7% (active).

`Cc1ccc2[nH]c(CN3CCN(C)C(CCO)C3)c(C)c2c1` (centres undefined): the inhibition was -2.5% (inactive).

Take `CC(=O)COC(=O)C1=NN(c2ccccc2)C(=O)CC1`: the inhibition was 8.8% (inactive).

In the case of `COCCn1c(SCC(=O)Nc2cccc(C)n2)nnc1-c1ccco1`, the inhibition is 3.1% (inactive).

Turning to `Cc1ccc2c(c1)c(CC(=O)Nc1ccc(C)c(F)c1)c(C(=O)O)n2C`, the inhibition was -6.8% (inactive).

Take `CCOc1ccccc1NC(=O)Nc1cc(C(=O)O)ccc1C`: the inhibition was -10.9% (inactive).

In the case of `Fc1cc(F)nc(NCc2ccccc2)n1`, the inhibition is 8.1% (inactive).

Regarding `CC1=C(C(=O)OC(C)C)C(c2ccccc2)NC(=O)N1C` (centres undefined), the inhibition was 6.5% (inactive).

As for `O=C(Nc1cccc(-n2cnnn2)c1)c1ccc(Cl)cc1Cl`, the inhibition was 3.8% (inactive).

Consider `CCOCCCNC(=O)C1CC(=O)N(CCc2ccccc2)C1` (centres undefined), for which the inhibition was 15% (inactive).

For `O=[N+]([O-])c1ccc(N2N=C(c3ccccc3)CC2c2ccccc2O)cc1` (centres undefined), the inhibition was 6% (inactive).

For the compound `Cn1c(SCC(=O)c2ccc3c(c2)Cc2ccccc2-3)nnc1-c1ccccc1`, the inhibition was 83.7% (active).

As to `O=C(CNS(=O)(=O)c1cccc(Br)c1)NCC1CCCCC1`, the inhibition is 11.2% (inactive).

As for `Cc1cc(-c2ccc(C)c(S(=O)(=O)NCCCN(Cc3ccccc3)C(C)C)c2)on1`, the inhibition is 3.1% (inactive).

With `COc1cc(OC)cc(C(=O)NN(CCC#N)C2=NS(=O)(=O)c3ccccc32)c1`, the inhibition was 15.9% (inactive).

For `O=C(NC1CC2CCCC(C1)N2)c1ccccc1` (centres undefined), the inhibition is -12.1% (inactive).

`Cc1cccc(NC(=O)c2cc(-c3ccc(C)c(C)c3O)n[nH]2)c1`: the inhibition was 8.4% (inactive).

Consider `Fc1ccccc1/C=N/n1c(C2CCCCC2)n[nH]c1=S`, for which the inhibition was 7.2% (inactive).

Consider `CCOc1ccc(C(=O)NC2CCN(CC(=O)NCc3ccccc3)CC2)cc1`, for which the inhibition was -7.3% (inactive).

As for `CCCCN(CCCC)CCNC(=O)CN1C(=O)COc2ccc(S(=O)(=O)N3CCOCC3)cc21`, the inhibition was -18% (inactive).

In the case of `COc1ccccc1CNC(=O)C1Cc2cc(S(=O)(=O)N3CCCCC3)ccc2N1C(C)=O` (centres undefined), the inhibition was 28.1% (inactive).

`CCCN1CCC(=O)N([C@H](CSc2ccccc2)CC(C)C)CC1`: the inhibition was -3.5% (inactive).

Consider `CC(C)OCCCNc1ncnc2c1nc1n2CCCC1`, for which the inhibition was -2.4% (inactive).

As to `COc1cc(CNc2ccc(N3CCN(C(C)=O)CC3)cc2)ccc1OCc1ccc(F)cc1`, the inhibition was -8.4% (inactive).

For `CC(C)[C@H](NC(=O)c1ccco1)C(=O)NCc1ccccc1`, the inhibition was 6% (inactive).

On to `CCOc1ccc(NC(=O)CCC(=O)NNC(=O)c2ccccc2Cl)cc1`, for which the inhibition was 2% (inactive).

As for `Nc1ccc2nc3c(=O)[nH]c(=S)[nH]c3nc2c1`, the inhibition was 61.5% (active).

In the case of `COC(=O)c1ccc(COc2ccc(F)cc2)o1`, the inhibition was 27.9% (inactive).

As for `N=C1/C(=C/c2ccc(-c3cccc(C(=O)O)c3)o2)C(=O)N=C2SC=C(c3ccccc3)N12`, the inhibition was 79.5% (active).

For `C=CCN1C(=O)C2(OCCO2)c2cc(C)ccc21`, the inhibition was -6.3% (inactive).

With `CC1(C)CC(NC(=S)Nc2ccc(S(N)(=O)=O)cc2)CC(C)(C)N1`, the inhibition was 58.2% (active).

For the compound `Cc1ccc(NC(=O)COc2cccc(-n3cnnn3)c2)cc1[N+](=O)[O-]`, the inhibition was -11.9% (inactive).

As to `N#CC(c1cccnc1)N1CCOCC1` (centres undefined), the inhibition is 5.3% (inactive).

Regarding `CCOc1cc2[nH]c(=S)n(Cc3ccc(C(=O)NCCN(CC)CC)cc3)c(=O)c2cc1OCC`, the inhibition is -9.2% (inactive).

For `CCN(CC)CCNC(=O)CCN1N=C(c2ccccc2)CCC1=O`, the inhibition was 2.7% (inactive).

With `O=c1c2c(-c3cccc([N+](=O)[O-])c3)ccnc2[nH]n1-c1ccccc1`, the inhibition is 74.2% (active).

Take `COc1c(C(=O)Nc2ccc3[nH]c(=O)[nH]c3c2)cc2ccccc2c1Br`: the inhibition was 13.6% (inactive).

`Cc1ccccc1-c1nc(CS(=O)(=O)CC(=O)NCCCN2CC(C)CC(C)C2)c(C)o1` (centres undefined): the inhibition is 28.9% (inactive).

Consider `O=C(c1cc(F)c(F)c(F)c1F)N1CCN(Cc2ccc3c(c2)OCO3)CC1`, for which the inhibition was -6.3% (inactive).

`O=C(NCCc1ccc(Cl)cc1)c1ccc2nccnc2c1`: the inhibition was 6.7% (inactive).

`O=C(CCCCCN1C(=O)[C@@H]2Cc3ccccc3CN2C1=O)Nc1ccccc1F`: the inhibition is 11% (inactive).

Take `Cc1cccc(CC(=O)Nc2cccnc2)c1`: the inhibition was -5.3% (inactive).

Consider `Cc1ccc(NC(=O)NC(=O)CN2CCN(c3ccc(O)cc3)CC2)c(C)c1`, for which the inhibition was -13.5% (inactive).

With `NC(=O)c1cc2ccccc2o/c1=N\NC(=O)c1ccccc1O`, the inhibition is 98.4% (active).

Turning to `COc1ccc(NC(=O)CN(CC(=O)Nc2ccc(OC)cc2)C(C)(C)CO)cc1`, the inhibition was 10.8% (inactive).

For `CCN1CCN(CC(=O)Nc2nc3ccc(C)cc3s2)CC1`, the inhibition was -5.5% (inactive).

`CC(C)N(C)Cc1nnnn1CC(=O)N(C)Cc1ccc(F)cc1`: the inhibition is 0.7% (inactive).

For `O=C(COc1ccc2c(-c3ccccc3)cc(=O)oc2c1)Nc1cccnc1`, the inhibition is 92.7% (active).

On to `O=C(CSc1nc2ccccc2[nH]1)NCCN1CCCCC1`, for which the inhibition was -5.4% (inactive).

For the compound `C=CCC(=O)NC1CC(C)(C)Cc2c1cnn2-c1ccc(C)cc1` (centres undefined), the inhibition was -12.1% (inactive).

Regarding `COc1ccc(Cl)cc1-n1c(=S)sc2c(=O)n(-c3ccc(F)cc3)c(SCC(=O)O)nc21`, the inhibition was -3.3% (inactive).
